Data from PubChem BioAssay AID686978 (National Center for Advancing Translational Sciences (NCATS), 2013).
Screen size: about 420,000 compounds; about 64,000 (15%) were called active. Not shown: some 27% with an inconclusive outcome. These entries were drawn from the full list. Values without a mark were called inactive. The call rests on the fitted dose curve; in most records, active means well fitted inhibition curve with a large enough effect; inconclusive means small, poorly fitted or top-dose-only effect; inactive means flat fitted curve, though single readings scatter.

assay: qHTS for Inhibitors of human tyrosyl-DNA phosphodiesterase 1 (TDP1): qHTS in cells in absence of CPT; conditions: DT40 Tdp1-/- hTDP1 cells, no CPT, ATP luminescence, 48 h; activity change, negative = growth inhibition: at 46.2 µM (top of the series); further: nearly all actives have a fitted effect of over 55% in size
Method in brief: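 Cells were dispensed at 400 per well, compounds added by pin tool, plates incubated ≥48 hr at 37 °C, then CellTiter-Glo added for 30 min at room temperature before luminescence reading. Line: DT40 Tdp1-/- complemented with hTDP1; camptothecin omitted.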
On the % scale 0 is the no-effect control and ±100 the full control effect; potency means the concentration at half of the fitted maximal effect.

| SMILES | activity change, negative = growth inhibition | Potency |
| --- | --- | --- |
| COc1ccc(CCn2ccc(O)c(Cc3ccc(Cl)cc3Cl)c2=O)cc1OC | -13.3% |  |
| OC(c1ccccc1)c1nccn1Cc1ccccc1 (configuration not stated) | 2.98% |  |
| CCN(CC(=O)Nc1c(F)cccc1F)C(=O)c1ccc(S(=O)(=O)N2CCCCC2)cc1 | -20.4% |  |
| O=C(CS(=O)(=O)c1ccc(C(F)(F)F)cn1)NNC(=O)c1ccccc1 | -7.84% |  |
| COc1ccc(Cn2cccc(NC(=O)Nc3ccc(C#N)cc3)c2=O)cc1 | -24.5% |  |
| CC(=O)Nc1ccc(S(=O)(=O)N(C)CC(=O)NCCC2=CCCCC2)cc1 | -7.69% |  |
| Cc1ccc2nc(/C(C#N)=C\c3ccc(OC(=O)c4cccs4)cc3)[nH]c2c1 |  | 6.51 µM (active) |
| CCc1ccc(-c2nnn(Cc3nc4ccccc4s3)n2)cc1 | -17% |  |
| CCOC(=O)c1ccc(NC(=S)Nc2cc(C)cc(C)n2)cc1 | -23% |  |
| O=C(COC(=O)c1ccc([N+](=O)[O-])cc1Cl)NC(=O)c1ccccc1 | -7.52% |  |
| COC(=O)c1c(-c2ccsc2)oc2ccc(-c3cc(OC)c(OC)c(OC)c3)cc12 |  | 16.4 µM (active) |
| Cc1nnc(C(=O)NC(C)(C)c2nc(C(=O)NCc3ccc(F)cc3)c(O)c(=O)n2C)o1 | -28.7% |  |
| CC(=O)C1C(c2ccc(Cl)cc2)NC(=O)NC1(O)C(F)(F)F (configuration not stated) | 3.1% |  |
| CCOc1ccc2[nH]c(=O)c(C(c3nnnn3CCOC)N3CCOCC3)cc2c1 (configuration not stated) | 5.67% |  |
| CC(=O)Nc1ccc(S(=O)(=O)N(C)c2nc3ccccc3nc2Cl)cc1 |  | 23.1 µM (active) |
| Cc1ccc(C(=O)NNC2=Nc3cc([N+](=O)[O-])ccc3OC2)cc1 | -28% |  |
| CSCCC(NC(=O)C1CCC(C)CC1)C(=O)NCc1ccco1 (configuration not stated) | -3.03% |  |
| Cc1cc(=O)n(C)c(=O)n1CCCNc1ccccc1 | -23.9% |  |
| COc1cccc(NC(=O)c2csnn2)c1 | -9.53% |  |
| CCOC(=O)c1ccc(CSc2nnc3cc(C)c4ccccc4n23)cc1 |  | 20.6 µM (active) |
| O=C(NCc1ccccc1)C(=O)NCC(c1ccco1)S(=O)(=O)c1ccc(Cl)cc1 (configuration not stated) |  | 18.4 µM (active) |
| O=C(CC(NCCN1CCOCC1)C(=O)O)Nc1cccc(Cl)c1 (configuration not stated) | 0.483% |  |
| Nc1ncc(-c2cc3ccccc3oc2=O)s1 | -14.1% |  |

| SMILES | activity change, negative = growth inhibition | Potency |
| --- | --- | --- |
| C=CCN1C(=O)C(Cc2cccc(Cl)c2)S/C1=N/N=C/c1ccco1 (configuration not stated) |  | inactive |
| COC(=O)[C@@H](Cc1ccccc1)NC(=O)NCCc1ccccc1 | -19.1% |  |
| CCCSc1ncccc1C(=O)O | -17.2% |  |
| CC1Cc2[nH][nH]c(=O)c2C(C2CC2)O1 (configuration not stated) | -1.73% |  |
| CCN1/C(=C/C(=S)Nc2ccccc2)Sc2ccccc21 |  | 4.11 µM (active) |
| COC(=O)Cn1c(O)c(N=NC(=O)OC)c2ccccc21 | -1.25% |  |
| Cc1csc(=O)n1CCC(=O)OCC(=O)Nc1ccc(N2CCOCC2)cc1 | -5.01% |  |
| CCCn1c(=O)c2ccccc2n2c(SCC(=O)/C(C#N)=C(\C)N)nnc12 | -25.6% |  |
| CC(=O)Nc1cc(-c2ccccc2F)cn2c(-c3cccc(C(F)(F)F)c3)cnc12 |  | 0.326 µM (active) |
| COc1ccc(NS(=O)(=O)c2ccc(NC(=S)NC(=O)CC(C)C)cc2)cc1 |  | 18.4 µM (active) |
| Cc1occc1-c1nnc(SCC(=O)NC2CCCCC2)o1 | -27.7% |  |
| CC(C)C(NC(=O)c1c(F)cccc1F)C(=O)NNC(=O)c1ccccc1 (configuration not stated) | 11.9% |  |
| Cc1ccc(-c2cn3c(n2)sc2cc(C(=O)NCCCc4ccccc4)ccc23)cc1 |  | 8.2 µM (active) |
| CCNC(=O)COc1cc(C)c(Br)c(C)c1 | 1.43% |  |
| COc1ccc(C2=NN(C(=O)CCC(=O)O)C(c3cccs3)C2)cc1OC (configuration not stated) | -3.18% |  |
| CC[C@H](C)C(=O)N[C@H]1CCCN1C(=O)/C=C/c1ccccc1 | 7.88% |  |
| O=C(NCc1nnc(SCC(=O)N2CCCCCC2)o1)c1ccc(F)cc1 | -8.37% |  |
| CCOC(=O)C1=C(c2ccccc2)Nc2ncnn2C1c1ccc(Cl)cc1 (configuration not stated) |  | 18.4 µM (active) |
| COC(C[C@@H]1O[C@@H]1C(=O)[C@@H](C)OCc1ccccc1)OC | -0.475% |  |
| CCN(CC)c1ccc(C(=O)N/N=C/c2ccc(N3CCOCC3)cc2)cc1 | 6.01% |  |
| COc1cc(CN2CCCN(C)CC2)c([N+](=O)[O-])cc1OC | -12.1% |  |
| CC(=O)Oc1cc2c(C(=O)NCCN3CCOCC3)c(C)oc2c2ccccc12 |  | 16.4 µM (active) |
| Cc1ccc2[nH]c3c(=O)n(Cc4ccccn4)cnc3c2c1 | -6.59% |  |

| SMILES | activity change, negative = growth inhibition | Potency |
| --- | --- | --- |
| Cc1ccccc1OCCC(=O)OCC(=O)NCCc1ccc(S(N)(=O)=O)cc1 | 10.2% |  |
| Cc1ccccc1CN1CCN(C(=O)c2cccc(F)c2)CC1 | -24.2% |  |
| Cc1cn(C)c(CC(=O)NCc2ccccc2)c1C(=O)O | 10% |  |
| CCCCCCCCOC1OC(CO)C(O)C(O)C1NC(C)=O (configuration not stated) | -3.29% |  |
| Cc1ccc(-c2ccc(CCC(=O)O)n2-c2ccc(C(N)=O)cc2)cc1 | -15.2% |  |
| Cc1occc1C(=O)Nc1nnc(-c2ccncc2)s1 | 1.48% |  |
| CC(NS(=O)(=O)c1ccc(Br)cc1)C(=O)NCC1CCCO1 (configuration not stated) | 2.85% |  |
| CCOC(=O)CSc1nnc(CNC(=O)c2ccco2)n1-c1ccc(F)cc1 | 6.97% |  |
| CCOC(=O)c1sc(NC(=O)C(CC)Sc2nccn2C)nc1C (configuration not stated) | -23.3% |  |
| COCCn1c(SCc2nc3cc(OC)c(OC)cc3c(=O)[nH]2)nnc1-c1ccncc1 | -16.8% |  |
| COc1ccccc1C1CN(Cc2ccccc2O)Cc2ccccc2O1 (configuration not stated) | -21.5% |  |
| COCCn1c(C)cc(C(=O)COC(=O)CNC(=O)c2ccco2)c1C | 0.941% |  |
| CCN(CC(=O)NCc1ccc(Cl)cc1)C(=O)CSc1ccccc1 | -21.6% |  |
| C[C@@H](C(=O)N1CCNCC1)n1cc(CCC(=O)O)nn1 | -8.65% |  |
| O=C(Nc1cccnc1Cl)c1cc(-c2ccccc2O)on1 | -23.4% |  |
| COc1cc(OC)cc(-c2nc3nc(C)c(CCC(=O)Nc4ccc(C)cc4)c(C)n3n2)c1 | -28.1% |  |
| CSc1ncccc1C(=O)OCc1ccc(Br)cc1 | -0.34% |  |
| CN(CC1CCCO1)S(=O)(=O)c1ccc(C(=O)Nc2ccc([N+](=O)[O-])cc2)cc1 (configuration not stated) |  | 5.8 µM (active) |
| COc1ccc(CCn2c(=N)c(C(=O)NCc3ccco3)cc3c(=O)n4cccc(C)c4nc32)cc1 |  | 11.6 µM (active) |
| C[C@H]1CN([C@@H](C)CO)C(=O)CCCn2cc(nn2)CO[C@@H]1CN(C)S(=O)(=O)c1cccs1 | -1.39% |  |
| CCOC(=O)Cc1csc(NC(=O)C(C)(C)C)n1 | -20.3% |  |
